Measured values from PubChem BioAssay.

target: Dickkopf-related protein 1 (Homo sapiens) (UniProt O94907); test: small molecules binding DKK1 protein – biochemical, small-molecule microarray, 635 nm fluorescence scan, primary screen (AID 1106); details: higher = more signal;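 note: score merges emission near 667 nm with signal to noise over three replicate slides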
Sequence (O94907 whole entry, looked up): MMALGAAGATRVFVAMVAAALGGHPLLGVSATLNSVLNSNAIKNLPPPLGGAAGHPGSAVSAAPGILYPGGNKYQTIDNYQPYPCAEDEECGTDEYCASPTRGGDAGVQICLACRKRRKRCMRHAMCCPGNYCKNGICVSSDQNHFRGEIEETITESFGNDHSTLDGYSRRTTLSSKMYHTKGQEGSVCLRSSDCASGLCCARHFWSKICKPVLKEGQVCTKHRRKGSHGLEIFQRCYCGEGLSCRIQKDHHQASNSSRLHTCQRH

Row | SMILES | composite z-score
1 | C=CCC(OC(C)=O)[C@@H]1[C@@H](N(Cc2cccc3ccccc23)C(=O)c2ccc(C)cc2)c2cc(OCCCO)ccc2N1C(=O)c1ccc(-c2ccccc2)cc1 (stereo partly drawn) | -0.133
2 | C=CCN1C(=O)[C@]2(O[C@H](CCn3cc(CCO)nn3)[C@@H]([Si](C)(C)c3ccc(OC)cc3)[C@@H]2C)c2cc(NC(=O)c3ccc(OC)cc3)ccc21 | 0.863
3 | CC(=O)NCCCC[C@@H]1NC(=O)[C@@H]2C[C@H](C(=O)NCCCCCCN(C)C)[C@H](c3ccc(O)cc3)N2C1=O | 1.86
4 | CO[C@@H]1COC(=O)[C@H](COCc2ccccc2)NC(=O)CC=C[C@@H](C)[C@H](OC)COC(=O)[C@H](COCc2ccccc2)NC(=O)CC=C[C@H]1C | 0.96
5 | COCCOC(=O)N1C(=O)[C@@]2(c3ccccc31)[C@H](C(=O)N1CCc3cc(OC)c(OC)cc3C1)[C@H]1C(=O)O[C@H](c3ccccc3)[C@H](c3ccccc3)N1[C@@H]2c1ccccc1OCCO | 0.214
6 | C=C(CCCC)/C(=C/C[C@@H](OC(=O)c1ccncc1)c1cccc(OCCO)c1)c1cc(C(=O)OC)ccc1OC | 0.438
7 | C#CCCCON=C1C[C@@H](O)[C@@H](O)[C@@H]2[C@@H]3C(=O)N(Cc4ccc5c(c4)OCO5)C(=O)[C@@H]3CC[C@@H]12 | 0.278

tested on: Inhibin beta A chain (activin A); test: small molecules binding activin A – biochemical, small-molecule microarray, 635 nm fluorescence scan, primary screen (AID 1107); details: INHBA, higher = more signal;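 note: mouse activin A protein probed at 4.33 µg/mL on printed slides; score merges bound-protein fluorescence near 667 nm with spot signal-to-noise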

Row | SMILES | composite z-score
8 | O=C1C2C=CC(C(O)Cc3ccccc3)N(Nc3ccc([N+](=O)[O-])cc3)C2C(=O)N1c1ccccc1 (stereo not drawn) | 0.582
9 | CC(C)C[C@@H]1NC(=O)[C@H](CC(C)C)NC(=O)[C@@]23C(=O)N[C@@H](Cc4ccccc4)C2[C@H](C)[C@@]2(C)O[C@H]2C3/C=C/CC/C=C/CNC1=O (stereo partly drawn) | 1.38
10 | COC(=O)[C@@]1(Cc2ccccc2CN=[N+]=[N-])N=C(c2ccc(OCCCO)cc2)O[C@H]1c1ccccc1N=[N+]=[N-] | 0.948
11 | CCOC(=O)C[C@H]1[C@H](OC(=O)Cc2ccc3c(c2)OCO3)[C@@H](NC(=O)c2ccc3ccccc3c2)c2cc(OCCCO)ccc2N1C(=O)Cc1ccc(OC)cc1 | 0.147
12 | C[N+](C)(C)CCCCNC(=O)[C@H]1C[C@H]2C(=O)NCC(=O)N2[C@H]1c1cccc(OCCO)c1 | 0.747
13 | C=C(/C(=C/C[C@@H](OC(=O)c1ccncc1)c1ccc(CO)o1)c1cnc2ccccc2c1)C(C)C | 1.58
14 | CCCNC(=O)[C@@]1(Sc2ccc(C)cc2)CC(=O)N(Cc2ccccc2Cl)[C@@H]1c1ccc(CO)cc1 | 1.42
15 | COC(=O)Cn1c(C(=O)N2CCCC2)cc2c1C[C@H]1CN(C(=O)c3ccccc3)[C@@](Cc3ccccc3)(C(=O)OC)[C@@H]21 | 0.632
16 | NC(=O)NCC#Cc1ccc2c(c1)[C@]1(C(=O)N2)[C@H](C(=O)N2CCCCCCC2)[C@H]2C(=O)O[C@H](c3ccccc3)[C@H](c3ccccc3)N2[C@@H]1c1ccccc1OCCO | 1.86
17 | Cc1ccc(S[C@]2(C(=O)NCCCN(C)C)CC(=O)N(C3CCCCC3)[C@@H]2c2ccc(CO)cc2I)cc1 | 1.14
18 | CCN1C(C)=C(C(=O)OC)[C@@H](c2ccccc2)N2C(=O)[C@@]3(C(=O)OC)O[C@@]12[C@@H]1C(=O)N(C)C(=O)[C@@H]13 | 0.613
19 | CO[C@H]1COC(=O)[C@H](C)NC(=O)CC=C[C@@H](C)[C@H](NS(=O)(=O)c2ccc(C)cc2)COC(=O)CC=C[C@@H]1C | 1.47
20 | Cc1ccc(S(=O)(=O)N[C@H]2COC(=O)CC=C[C@H](C)COC(=O)N[C@@H](C)C(=O)CC=C[C@@H]2C)cc1 | 0.283
21 | CN1C2C=C(c3ccc(CO)cc3)C(C3C(=O)N(C(N)=O)C(=O)C32)C1c1cccs1 (stereo not drawn) | 1.02
22 | CCCC=C(CCC)[C@@H](NS(=O)(=O)c1ccc(C(F)(F)F)cc1)c1ccc(-c2ccccc2)cc1 | 0.835
23 | CO[C@H]1COC(=O)[C@@H](C)NC(=O)CC=C[C@@H](C)[C@H](OC)COC(=O)CC=C[C@@H]1C | 1.62
24 | C=CCC(OC(C)=O)[C@@H]1[C@@H](N(Cc2cc3ccccc3o2)C(=O)Cc2ccc(F)cc2)c2cc(OCCCO)ccc2N1C(=O)c1ccc(-c2ccccc2)cc1 (stereo partly drawn) | 1.18
25 | Cc1ccc(N2C(=O)c3ccccc3[C@@H](C(=O)NCc3ccccc3)[C@@H]2c2ccc(CO)cc2)nc1 | 1.71

Row | SMILES | composite z-score
26 | CCCC[C@@H]1C[C@H]1[C@@H](NC(=O)c1ccccc1)c1ccccc1C(F)(F)F | 0.616
27 | CN1C(=O)C2C=CC(C(O)c3ccc(N(C)C)cc3)N(Nc3ccc([N+](=O)[O-])cc3[N+](=O)[O-])C2C1=O (stereo not drawn) | 1.49
28 | O=C1C2C=CC(C(O)C#Cc3ccccc3)N(Nc3ccccc3)C2C(=O)N1c1ccccc1 (stereo not drawn) | 0.687
29 | Cc1ccc(S[C@]2(C(=O)NCCN3CCOCC3)CC(=O)N(C3Cc4ccccc4C3)[C@@H]2c2ccc(CO)cc2I)cc1 | 0.72
30 | O=C1O[C@@H](c2ccccc2)[C@@H](c2ccccc2)N2[C@@H](c3ccc(O)cc3)[C@]3(C(=O)Nc4ccccc43)[C@@H](C(=O)N3CCN(c4ncccn4)CC3)[C@H]12 | -0.437
31 | C=CC[C@]1(C(=O)NCC(O)CO)N=C(c2ccc(OCCCO)cc2)O[C@H]1c1ccccc1 (stereo partly drawn) | 0.236
32 | CC[C@@H]1C=C(C(=O)O)[C@H](c2ccccc2)N1S(=O)(=O)c1ccc([N+](=O)[O-])cc1 | 0.781
33 | CN1CCC(CCCO)=CC1C1CC1 (stereo not drawn) | 0.719
34 | C=CC[C@]1(C(=O)N2CCCCC2)N=C(c2ccc(OCCCO)cc2)O[C@H]1c1ccccc1N=[N+]=[N-] | 1.06
35 | COc1cccc([C@@H]2[C@@H](C)CC[C@H]3C(=O)N4[C@H](c5cccc(OC)c5)[C@@H](C)CC[C@H]4C(=O)N23)c1 | -0.185
36 | COCCOC(=O)N1C(=O)[C@@]2(c3cc(C#CC4=CCCCC4)ccc31)[C@H](c1ccc(O)cc1)N1[C@H](c3ccccc3)[C@H](c3ccccc3)OC(=O)[C@H]1[C@@H]2C(=O)N1CCCCCCC1 | 1.6
37 | C=CCC(OC(C)=O)[C@@H]1[C@@H](N(Cc2cccc3ccccc23)C(=O)c2ccc(C)cc2)c2cc(OCCCO)ccc2N1C(=O)c1ccc(-c2ccccc2)cc1 (stereo partly drawn) | 1.08
38 | C=CCN1C(=O)[C@]2(O[C@H](CCn3cc(CCO)nn3)[C@@H]([Si](C)(C)c3ccc(OC)cc3)[C@@H]2C)c2cc(NC(=O)c3ccc(OC)cc3)ccc21 | 1.63
39 | CC(=O)NCCCC[C@@H]1NC(=O)[C@@H]2C[C@H](C(=O)NCCCCCCN(C)C)[C@H](c3ccc(O)cc3)N2C1=O | 0.11
40 | CO[C@@H]1COC(=O)[C@H](COCc2ccccc2)NC(=O)CC=C[C@@H](C)[C@H](OC)COC(=O)[C@H](COCc2ccccc2)NC(=O)CC=C[C@H]1C | 1.51
41 | COCCOC(=O)N1C(=O)[C@@]2(c3ccccc31)[C@H](C(=O)N1CCc3cc(OC)c(OC)cc3C1)[C@H]1C(=O)O[C@H](c3ccccc3)[C@H](c3ccccc3)N1[C@@H]2c1ccccc1OCCO | 0.635
42 | C=C(CCCC)/C(=C/C[C@@H](OC(=O)c1ccncc1)c1cccc(OCCO)c1)c1cc(C(=O)OC)ccc1OC | 0.482
43 | C#CCCCON=C1C[C@@H](O)[C@@H](O)[C@@H]2[C@@H]3C(=O)N(Cc4ccc5c(c4)OCO5)C(=O)[C@@H]3CC[C@@H]12 | 0.308
